Inconclusive results are not listed. More than one record can exist for a structure, and the calls need not agree. Activity calls are given as the source filed them. The call rests on the fitted dose curve.
The compounds below were run against 5-hydroxytryptamine receptor 2A (Homo sapiens) (UniProt P28223) (assay: 5-hydroxytryptamine receptor 2A (HTR2A) small molecule agonists, cell-based qHTS assay (AID 1963587; further: nearly all actives have a fitted effect of over 30% in size)). Conditions: HTR2A-CHO cells, calcium flux fluorescence, agonist mode; series mostly up to 76.8 µM; activation: at the top concentration.
Excerpt: National Center for Advancing Translational Sciences [NCATS]
Division of Preclinical Innovation [DPI]
U.S. Environmental Protection Agency [EPA]
National Institutes of Environmental Health Sciences [NIEHS]
National Toxicology Program [NTP]
U.S. Food and Drug Administration [FDA]
The HTR2A receptor is a subtype of the 5-HT2 receptor that belongs to the serotonin receptor family and is a G protein-coupled receptor (GPCR). The HTR2A-CHO cell line stably expressing human 5-hydroxytryptamine receptor 2A (HTR2A) can be used for screening agonists of interactions between 5-HT2 and its ligands. The HTR2A-CHO calcium flux assay is a homogeneous fluorescence-based assay for detecting the intracellular calcium level using FDSS kinetic plate reader system.
HTR2A-CHO cells were dispensed at 2000 cells/3uL/well in 1536-well black-clear bottom plates using a Multidrop Dispenser. After the assay plates were incubated at a 37 C/5% CO2 incubator for 18 h, 3 uL of Dye Loading Buffer was transferred to the assay plate by a Flying Reagent Dispenser. The assay plates were incubated at 37 C for 1h. For agonist mode, 23 nL of compounds dissolved in DMSO, positive controls or DMSO only was transferred to the assay plate by a pin tool. The fluorescence intensity in the plates was measured using FDSS 7000EX kinetic plate reader for 2 min at 1 sec intervals.
On the % scale 0 is the no-effect control and ±100 the full control effect; potency means the concentration at half of the fitted maximal effect.

5-hydroxytryptamine receptor 2A (Homo sapiens), sequence (P28223 whole entry, looked up): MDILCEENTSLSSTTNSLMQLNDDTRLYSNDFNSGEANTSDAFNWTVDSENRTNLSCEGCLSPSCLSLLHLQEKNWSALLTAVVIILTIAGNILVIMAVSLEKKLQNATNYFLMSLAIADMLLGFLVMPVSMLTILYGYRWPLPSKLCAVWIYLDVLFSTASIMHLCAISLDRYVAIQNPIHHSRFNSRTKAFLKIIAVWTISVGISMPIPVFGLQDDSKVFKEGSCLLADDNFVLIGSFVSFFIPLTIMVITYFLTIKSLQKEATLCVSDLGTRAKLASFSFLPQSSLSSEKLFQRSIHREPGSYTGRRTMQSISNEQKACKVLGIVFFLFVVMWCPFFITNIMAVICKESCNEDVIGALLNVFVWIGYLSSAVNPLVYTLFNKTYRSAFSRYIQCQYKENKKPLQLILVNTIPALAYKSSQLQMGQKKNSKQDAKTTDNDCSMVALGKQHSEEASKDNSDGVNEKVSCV

SMILES | activation | Potency
Oc1c(Cl)cccc1Cl | -1.65% (inactive) | 
Nc1c(Cl)c(F)nc(OCC(=O)O)c1Cl | -1.26% (inactive) | 
CC(Cc1ccc(C(C)(C)C)cc1)CN1C[C@@H](C)O[C@@H](C)C1 (stereo not given in full) | 9.36% (inactive) | 
CC(CC(C(N)=O)(c1ccccc1)c1ccccc1)N(C)C (stereo not given) | 6.46% [at 35.6 µM] (inactive) | 
O=[Se]=O | -0.907% [at 35.6 µM] (inactive) | 
O=C(CCl)Nc1ccccc1 | 1.05% (inactive) | 
Cc1ccc2nc3sc(=O)sc3nc2c1 | -3.01% [at 15.9 µM] (inactive) | 
Oc1ccc([C@H]2CNCc3c2ccc(O)c3O)cc1O |  | 9.52 µM (active)
O=[N+]([O-])[O-].[Tl+] | -0.0766% (inactive) | 
O=C(NC(=O)c1c(F)cccc1F)Nc1cc(Cl)c(Oc2ncc(C(F)(F)F)cc2Cl)c(Cl)c1 | 16.9% (inactive) | 
CC1(C)C(C(=O)OC(C#N)c2cccc(Oc3ccccc3)c2)C1(C)C (stereo not given) |  | 39.2 µM (active) and inactive
O=[N+]([O-])c1ccccc1Cl | -0.0451% (inactive) | 
[F][Sn]([c]1ccccc1)([c]1ccccc1)[c]1ccccc1 |  | 30.9 µM (active)
c1cc[n+]2c(c1)-c1cccc[n+]1CC2 | -0.0217% [at 35.6 µM] (inactive) | 
O=C(O)C(Br)CBr (stereo not given) | -1.44% (inactive) | 
CCN[C@@H](C)Cc1ccccc1 | 1.36% (inactive) | 
Cc1ccc2ccccc2c1C |  | inactive
O=[N+]([O-])c1cc(Cl)c(Cl)cc1Cl | 3.12% (inactive) | 
CC(=O)C(Cl)C(=O)N(C)C (stereo not given) | -1.79% (inactive) | 
CC(C1CC1)C(O)(Cn1cncn1)c1ccc(Cl)cc1 (stereo not given) | 2.97% (inactive) | 

SMILES | activation | Potency
C1=CCC=C1 | 0.58% (inactive) | 
CCOC(=O)CCN(SN(C)C(=O)Oc1cccc2c1OC(C)(C)C2)C(C)C | 6.82% (inactive) | 
N#CN | -0.185% [at 199 µM] (inactive) | 
O=C(O)C(F)(F)C(F)(F)C(F)(F)C(F)(F)C(F)(F)C(F)(F)C(F)(F)C(F)(F)C(F)(F)F | -1.12% (inactive) | 
C=CC(=O)OC | -0.745% (inactive) | 
COc1cc(C=O)cc2c1[C@H](COC(N)=O)[C@]1(OC(C)=O)ON2C[C@H]2[C@@H]1N2C(C)=O | -1.75% (inactive) | 
COc1ccc2c(c1OC)C(=O)O[C@H]2[C@@H]1c2cc3c(cc2CCN1C)OCO3 | -9.14% [at 35.6 µM] (inactive) | 
ClCBr | -3.26% (inactive) | 
O=C(c1ccccc1)C(Cl)Cl | -9.19% (inactive) | 
O=C(OC1CCCCC1)c1ccccc1C(=O)OC1CCCCC1 | -3.41% (inactive) | 
CCOP(=S)(OCC)Oc1cc(-c2ccccc2)on1 | -0.805% (inactive) | 
Clc1ccc2ccccc2c1 | -0.0783% (inactive) | 
CCCCC(=O)Cl | 2.43% (inactive) | 
Nc1ccc(N=Nc2ccccc2)cc1 | -5.4% (inactive) | 
COC(=O)C(C)N(C(=O)c1ccco1)c1c(C)cccc1C (stereo not given) | -9.08% (inactive) | 
O=Cc1ccc2c(c1)OCO2 | -1.23% (inactive) | 
CC(C)NCC(O)c1ccc(N)c(C#N)c1 (stereo not given) |  | 7.56 µM (active)
Clc1cccc2ccccc12 | -2.09% (inactive) | 
C=CCC1(C(C)CC)C(=O)NC(=O)NC1=O (stereo not given) | 0.069% [at 35.6 µM] (inactive) | 
CCCCCCC[CH2][Sn]([Cl])([Cl])[CH2]CCCCCCC | 0.001% (inactive) | 

— PubChem BioAssay (Tox21)
